Source: PubChem (Broad Institute)
The entries come from a sample that favours hits as a whole.
Tgondii IFNg: T. gondii growth inhibition under IFN-gamma. Toxoplasma gondii growth in IFN-gamma-treated host cells; active compounds read low. activity change, negative = inhibition, % (test concentration not listed). hit rate 3.8% among 69,000; in the data active = activity change below about -70%, passing the limit was not always enough;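 note: host cells are HeLa cells infected with Toxoplasma gondii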
The depositor's hits bear a star; ! = not confirmed by another sample.

SMILES | Tgondii IFNg
CCCCOc1ccc(C(=O)N2CCN(S(=O)(=O)c3cc4c5c(c3)CCN5C(=O)CC4)CC2)cc1 | -42
Cc1ccc(S(=O)(=O)NCc2nc(-c3cccc(Cl)c3)oc2C)cc1C | -24
N[C@@H]1CC[C@@H](NC(=O)c2n[nH]c3c2CCC3)C1 | 12
COc1ccc2c(c1)OCC(CN(C)CCCn1nc(C)cc1C)=C2 | 15
NC(=O)c1csc(-c2ccc(F)cc2F)n1 | -107*
Cc1cccc(CN2C[C@H]3[C@H](C(=O)Nc4ccccc4)CCS(=O)(=O)[C@H]3C2)c1 | -115*
Cn1c(=O)c2c(-c3ccc(F)cc3)cc(-c3cccc(F)c3)nc2n(C)c1=O | -10
O=C(NN1CC(=O)N(C2CCCC2)C1=O)C(c1ccccc1)c1ccccc1 | 31
CC(CNC(=O)c1cc(=O)c2ccccc2[nH]1)Oc1cccnc1 (stereo unspecified) | 0
CCN1c2cc(C)ccc2-n2cccc2C12CCN(C(=O)Nc1cc(Cl)ccc1OC)CC2 | -116*
CCOC(=O)CSC1=Nc2ccccc2C2=NC(CC(=O)NCc3ccccc3OC)C(=O)N12 (stereo unspecified) | 12
N#Cc1ccc(-c2ccc([C@@H]3[C@@H]4CN(S(=O)(=O)Cc5ccccc5)C[C@H]3N4)cc2)cc1 | -71*
COc1ccccc1/C=C/CN1CCN(C)C(C(=O)O)C1 (stereo unspecified) | 5
Cc1cccc(CN2CCC(CNc3nc(-c4ccc(Cl)cc4)nc4ccccc34)CC2)c1 | -60
CCn1c(C2CCN(C(=O)c3ccccc3-n3cncn3)CC2)nn(C)c1=O | -21
CCc1cccc(N(C(=O)c2ccc(NC(C)=O)cc2)C2(C(=O)NCc3ccccc3)CCN(C(C)=O)CC2)c1 | 46
O=C(Cn1ncc2c(N3CCOCC3)ncnc21)NCc1ccc(C(F)(F)F)cc1 | -35
CC(C)N1CCCn2c(nc(CNC(=O)c3cnn(C)c3)cc2=O)C1 | 5
CCS(=O)(=O)N1C[C@@H]2[C@H](C1)c1ccccc1[C@@H]2N1CCOCC1 | 5
Cc1nccn1-c1ccc(NC(=O)C2CCCN(C3CCSCC3)C2)cc1 (stereo unspecified) | 3
O=C(O)c1ccc(Oc2ncccn2)cc1 | 82
CCOC(=O)CN1CCC2(CC(C(=O)NCc3ccc(F)cc3)=NO2)C1 (stereo unspecified) | 1
CCCCC1CCC(C(=O)Nc2cc(C)nn2-c2ncnc3c2cnn3-c2ccc(C)cc2C)CC1 (stereo unspecified) | 21
Clc1nnc(N2CCCCC2)c2ccccc12 | -88*
CNC(=O)c1ccc(-c2ccc(CNC(=O)COC)cc2)nc1C | -74*
SMILES | Tgondii IFNg
Cc1cc(C)n(-c2ncc(C#N)c(N)n2)n1 | 22
COc1ccc(-c2nc(CNS(=O)(=O)c3ccc(OC)cc3)c(C)o2)cc1 | 0
Cc1ccc(C2c3[nH]c4ccccc4c3CCN2C(=O)Cc2cccs2)cc1 (stereo unspecified) | -125*
FC(F)(F)c1cc(NC(=S)Sc2ccc(Cl)cc2)cc(C(F)(F)F)c1 | -22
N#CCSC1=Nc2ccccc2C2=NC(CCC(=O)NCc3ccc(F)cc3)C(=O)N12 (stereo unspecified) | 8
CN(C)CC(=O)N1CCc2onc(Cn3ccnc3)c2C1 | 48
O=S(=O)(c1ccccc1)N1CCN(Cc2ccc(-c3ccn[nH]3)s2)CC1 | 13
O=C(NCc1cccc(O)c1)Nc1nc(-c2ccncc2)cs1 | -74*
COc1cccc(OCCN2CCN(c3ncnc4c3CCNC4)CC2)c1 | -53
COc1cc2nccc(Oc3ccc(NC(=O)Nc4ccc(F)cc4F)c(F)c3)c2cc1OC | -75*
COc1ccccc1-c1nc(C)c(-c2ccc(SCC(=O)OCc3ccccc3)nn2)s1 | 0
Cc1ccc(C2c3[nH]c4ccccc4c3CCN2C(=O)c2ccc3c(c2)OCO3)cc1 (stereo unspecified) | -62
COCC(=O)n1nc(-c2ccco2)nc1NCc1cccs1 | 29
COc1c2ccoc2cc2oc(=O)ccc12 | -87*!
COC(=O)[C@H]1[C@H]2C[C@@H]3c4[nH]c5ccccc5c4CCN3C[C@H]2C[C@@H](OC(=O)c2cc(OC)c(OC)c(OC)c2)[C@@H]1OC | -13
CC(C)c1csc(C2CC(=O)NCc3nc4ccccn4c32)n1 (stereo unspecified) | 9
Cn1c(C(=O)NCc2ccco2)cc2c1c1ccccc1n2CC1CC1 | 4
COc1ccc(-c2nnc(-c3nc(NC4CCCCC4)c4ccccc4n3)o2)cc1 | -23
O=C(Nc1ccccc1Cl)c1c(O)c2cccnc2n(-c2cccc(F)c2)c1=O | -87*
Cc1ccccc1-c1ccc([C@H]2[C@H](CO)N3CCCCN(S(=O)(=O)Cc4ccccc4)C[C@@H]23)cc1 | -47
O=C(NCc1noc(Cc2ccccc2)n1)c1cccc2ccnn12 | 7
O=c1c2c3ccccc3[nH]c2c2cccc3c2n1CC3 | -89*
O=C(c1cscn1)N1CCCC2(CCCN2Cc2ccc(Cl)cc2)C1 (stereo unspecified) | 7
CCc1ccc(Nc2nc(C(=O)NCCC3=CCCCC3)nc3ccccc23)cc1 | -41
CC(C)c1cc(C(=O)N2CCCC(c3[nH]ncc3-c3ccccc3)C2)on1 (stereo unspecified) | -4
SMILES | Tgondii IFNg
Cc1ccc(C(=O)N2CCC3(CCC(COCC4CC4)N3C)CC2)cc1 (stereo unspecified) | -3
Cc1cc(C)cc(NC(=O)N2CCN(Cc3nc(-c4ccccc4C)oc3C)CC2)c1 | -2
Cn1cc(CN2CC[C@H]3[C@@H]2CCN3C(=O)c2ccsc2)cn1 | 7
CCCN1C(=O)CCc2cc(NC(=O)c3ccsc3)ccc21 | -47
O=c1[nH]c2cc(Cl)c(Cl)cc2[nH]c1=O | -72*
O=C(NCc1ccccc1-n1ccnc1)[C@H]1Cc2ccccc2CN1 | 5
Cc1cc(C(=O)Nc2cccc(NC(=O)Cc3ccccc3)c2)n[nH]1 | -75*
CS(=O)(=O)N1CCc2sc(C(=O)NCc3ccccc3)cc21 | -4
O=C(COc1ccccc1)N1CCc2c([nH]c3ccccc23)C1c1ccc(F)cc1 (stereo unspecified) | -64
Cc1noc(C)c1NC(=O)Nc1ccc2c(c1)C(=O)N([C@@H](C)CO)C[C@H](C)[C@H](CN(C)S(=O)(=O)c1cccs1)OCCCC[C@H](C)O2 | 312
CCO[C@@H]1CCN(C(=O)C(C)C)[C@@H]2CCO[C@H]21 | 82
N#CCC(=O)N1N=C(C2CCCCC2)CC1(O)C(F)(F)F (stereo unspecified) | -41
